# Results taken from the supplement of paper PMC6555819.
# Tests used:
# Assay in all cases: PBM binding z-score (relative to random genomic background probes); higher = stronger binding; sequences stand for … in GC…GCGATTGACAGCGTAGAATGAAGG
# [1] = system: PPARg:RXRa DBDmut IVT, anti-RXR (DBD mutation: RXRa K156A/R161A, NR concentration 270 nM, RXRa partner concentration 90 nM)
# Summary of the method: (§1)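 Binding buffer was PBS pH 7.4 with 2% milk, 0.02% Triton X-100, 1 mM DTT, 0.2 mg/mL BSA and 0.4 mg/ml salmon testes DNA. In it, ligand-free nuclear receptor dimers were incubated 1 h on custom Agilent 4×180K protein-binding microarrays carrying double-stranded probes. Antibodies against each partner (one per run) detected binding, and z-scores were calculated against random background probes after regression normalization of scanned fluorescence.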
# [2] = system: PPARg:RXRa IVT, anti-PPARg (NR concentration 270 nM, RXRa partner concentration 90 nM)
# Summary of the method: as §1
# [3] = system: PPARg DBDmut:RXRa IVT, anti-PPARg (DBD mutation: PPARg1 K132A/R137A, NR concentration 270 nM, RXRa partner concentration 90 nM)
# Summary of the method: as §1
# [4] = system: PPARg DBDmut IVT, anti-PPARg (DBD mutation: PPARg1 K132A/R137A, NR concentration 270 nM)
# Summary of the method: as §1
# [5] = system: PPARg homodimer (NR concentration 180 nM)
# Summary of the method: as §1
# [6] = system: PXR:RXRa (NR concentration 270 nM, RXRa partner concentration 90 nM)
# Summary of the method: as §1
# [7] = system: PXR homodimer (NR concentration 270 nM)
# Summary of the method: as §1
# [8] = system: RARa:RXR (NR concentration 270 nM, RXRa partner concentration 90 nM)
# Summary of the method: as §1
# [9] = system: RARa homodimer (NR concentration 270 nM)
# Summary of the method: as §1
# [10] = system: RARb:RXRa (NR concentration 270 nM, RXRa partner concentration 90 nM)
# Summary of the method: as §1
Sequence,PBM binding z-score [1],PBM binding z-score [2],PBM binding z-score [3],PBM binding z-score [4],PBM binding z-score [5],PBM binding z-score [6],PBM binding z-score [7],PBM binding z-score [8],PBM binding z-score [9],PBM binding z-score [10]
CGTCCTAGGTCATAGGAGGTCAGTGAAGACAGAT,3.43,4.34,-0.339,-0.4,2.53,6.01,1.28,4.21,1.08,4.6
TTACCAAGGTGAATGTCGTTGATCCCTCTGTAGA,1.97,2.48,0.0323,0.0146,0.593,0.524,-0.383,1.12,0.309,1.34
CTACCAAGGTGGACAAGGTCGTTGATTACTATTC,0.0779,0.0174,-1.17,0.143,0.0242,1.28,0.687,1.16,0.219,0.561
CCTATTAGTTGACCCTAAGGGCAACCGAAGCTCG,0.775,1.82,0.412,0.556,3.19,4.25,1.16,4.62,2.32,2.93
TCCAGTTGGTCAAAGGTCACACACTCGAAATGCG,3.32,6.12,2.97,1.98,5.35,6.28,2.67,7.69,3.44,5.08
AGTCAAAGTTCAGGACGAGGTAACCTAAAGCACG,-0.128,2.2,0.0369,0.548,2.47,2.74,1.53,2.96,0.958,4.23
CCGACTGGGGCATAATGTTACCATAAGCCAGCCC,2.47,2.12,-0.872,-0.687,0.105,-0.537,-0.468,-0.283,-0.0507,0.133
GCTTTCGGGTCAAAGGTTATAGCATGAATAGAAT,3.82,5.81,1.23,1.1,1.81,5.89,0.475,8.07,1.08,4.59
CCACGGAGGACAGAAGGTCAGAGCTGTCCGCTTT,0.376,0.519,-0.839,-1.85,0.926,1.56,-0.17,2.2,-0.0117,3.21
CCTATTATTTGACCATAAGGGCAACCGAAGCTCG,0.801,1.15,0.688,1.57,3.21,0.9,2.77,1.05,4.4,1.64
ATCGAAAGGTCGAGGTGAGTACAGAGAAAGGGAA,0.64,2.65,1.01,0.9,1.64,3.27,0.251,3.11,1.29,4.14
TCTTGTAGATCAAGAGAGGTTAAGAAAGTGCGCT,0.899,0.319,-0.033,-0.382,-0.0736,2.95,0.139,1.6,-0.753,0.635
AGAATGAGGTTAATAAGATCAGGGAATTGCGGTC,3.37,2.89,0.759,0.384,1.23,1.06,0.151,1.48,0.329,1.58
GGAACGAGGGCAAAGTTGATAACATCTGTCGACG,3.83,4.15,0.399,0.51,1.5,1.23,0.336,1.49,0.102,2.25
CGTCCAAGGTCCGAGAGGTCAGTGAATGCCGAGT,-0.0478,0.0193,-1.25,-0.955,2.31,3.19,1.56,2.87,0.494,3.23
TGAATGAGGTTAAACATCAGGGAACGTGGCGTCG,2.85,2.57,1.51,0.325,0.272,1.7,-0.296,2.29,0.112,2.13
TCTAGCAGGGCAGAGGGTCACTCAAGAGGTACGG,1.26,1.9,-0.31,-0.497,1.22,1.7,-0.546,2.42,-0.749,2.61
TCATATAGGTAAACTGGTGAAAGTCCGTAAGTTA,3.83,2.69,1.43,1.35,0.515,0.463,0.739,0.446,1.61,0.361
TTACCAAGGTGGGCTGAGGTCGTTGATCCAACTC,-0.241,0.386,-0.362,-0.213,-0.101,2.86,0.257,1.14,0.0238,0.446
TAGCCTAGGTCAGAGCGGGCCAGTATACGCTATA,0.635,1.65,-0.73,-0.204,0.133,0.376,-0.362,0.867,-1.12,2.85
TCTTGTAGATAAATAGAGGTTAAGAAAGTGCGCT,2.53,0.875,1.18,0.956,0.0767,2.77,0.529,1.8,1.33,0.915
TCATATAAGTAAAAGGTGAAAGTCGGTGTGGTAA,3.39,2.38,0.923,0.618,1.82,1.24,0.368,2.22,1.48,1.83
AGGCAAAGTTCATCTAGGTAACGTAAGATATGCT,1.08,3.73,1.34,0.748,3.08,5.33,6.34,3.96,1.67,4.72
CGAACTAGGTCATTGACAGGATAGTGAATAGTAA,7.87,8.1,4.08,2.22,1.94,1.25,0.363,1.88,0.385,3.59
CCGACTGGGGCAAAGGTTACTATACTCAGTACGA,4.92,5.73,-0.179,-0.335,1.41,1.93,-0.04,3.21,-0.0301,1.86
